Test results taken from PubChem BioAssay (NCATS).
Records with an inconclusive call do not appear. Active and inactive are the calls of the source. Calls come from the whole dose curve; as a rule, active = well fitted inhibition curve with a large enough effect; inconclusive = small, poorly fitted or top-dose-only effect; inactive = flat fitted curve, though single readings scatter.

How the values were obtained:
Assay in all cases: qHTS profiling for inhibitors of Plasmodium falciparum proliferation (AID 504749); note: nearly all actives have a fitted effect of over 60% in size
Settings in all cases: P. falciparum in erythrocytes, SYBR Green DNA, 72 h; series mostly up to 12.8 µM
CP265 = system: CP265
How it was run: (§1)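 Readout was DNA-dye fluorescence from lysed cultures, ex 485/em 535 nm. Parasitized red cells had grown 72 h with compound; data scaled between 0.29 uM artemisinin and DMSO wells and corrected using vehicle-only plates.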

CP266 = system: CP266
How it was run: as §1

CP268 = system: CP268
How it was run: as §1

CP269 = system: CP269
How it was run: as §1

CP286 = system: CP286
How it was run: as §1

CP291 = system: CP291
How it was run: as §1

CP297 = system: CP297
How it was run: as §1

CP305 = system: CP305
How it was run: as §1

CP315 = system: CP315
How it was run: as §1

CP325 = system: CP325
How it was run: as §1

CP329 = system: CP329
How it was run: as §1

CP335 = system: CP335
How it was run: as §1

DFO2036 = system: DFO2036
How it was run: as §1

DIV14 = system: DIV14
How it was run: as §1

DIV17 = system: DIV17
How it was run: as §1

DIV30 = system: DIV30
How it was run: as §1

Dd2 = system: Dd2
How it was run: as §1

ECU = system: ECU
How it was run: as §1

FAB9 = system: FAB9
How it was run: as §1

GB4 = system: GB4
How it was run: as §1

HB3 = system: HB3
How it was run: as §1

ICS = system: ICS
How it was run: as §1

JCK = system: JCK
How it was run: as §1

N140 = system: N140
How it was run: as §1

P93_24 = system: P93_24
How it was run: as §1

P94_40 = system: P94_40
How it was run: as §1

PAD = system: PAD
How it was run: as §1

PC15 = system: PC15
How it was run: as §1

PC26 = system: PC26
How it was run: as §1

PC49 = system: PC49
How it was run: as §1

SC27B = system: SC27B
How it was run: as §1

TAB109 = system: TAB109
How it was run: as §1

TAB113 = system: TAB113
How it was run: as §1

TAB165 = system: TAB165
How it was run: as §1

W2 = system: W2
How it was run: as §1

Measured: Potency

CN1CC(=O)N=C1N
inactive: all assays above
